The text below walks through data of PubChem BioAssay (Tox21).

Test [1] is described as follows: Human pregnane X receptor (PXR) small molecule agonists, qHTS cell viability counter screen (AID 1346977). Also: nearly all actives have a fitted effect of over 50% in size. Also: potency is read from the fitted curve at half-maximal effect. A digest of the protocol:
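In each well, the PXR reporter HepG2 line was checked for viability: CellTiter-Fluor reagent added 23hr post-dosing, fluorescence read after 1hr incubation at 37C.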
For orientation: Quantitative high-throughput screening tests each substance at several concentrations.

Test [2] can be described thus: Caspase-3/7 induction in HepG2 cells by small molecules, qHTS assay (AID 1346978). Also: nearly all actives have a fitted effect of over 15% in size. Also: potency is read from the fitted curve at half-maximal effect. In outline:
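Wild-type HepG2 cells (2,000/well) were settled 5 h at 37 C, 5% CO2, then exposed to compounds in DMSO for 17 h. Caspase-3/7 activity was read by luminescence 30 min after adding Caspase-Glo 3/7 reagent at room temperature.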

Test [3] in a line: Caspase-3/7 induction in CHO-K1 cells by small molecules, qHTS assay (AID 1346980). Also: nearly all actives have a fitted effect of over 15% in size. A digest of the protocol:
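Wild-type cells were seeded at 1,500 per well and settled 5 hr at 37 C, 5% CO2, then exposed to DMSO-dissolved compounds for 17 hr. Caspase-Glo 3/7 reagent was added, and luminescence was read after 30min at room temperature.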

Test [4] is described as follows: Caspase-3/7 induction in HepG2 cells by small molecules, qHTS cell viability counter screen (AID 1346981). Also: nearly all actives have a fitted effect of over 30% in size. Also: potency is read from the fitted curve at half-maximal effect. A digest of the protocol:
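HepG2, WT, 2,000 cells/well; 5 hr pre-incubation 37 C/5% CO2; compound pin-transferred from DMSO; 16 hr exposure; CellTiter-Fluor, 1 hr; fluorescence read.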

Test [5] addresses Nuclear receptor subfamily 1 group I member 2 (Rattus norvegicus) (UniProt Q9R1A7). In words: Rat pregnane X receptor (rPXR) activation by small molecules, qHTS assay (AID 1346983). Also: nearly all actives have a fitted effect of over 20% in size. The note with it: rPXR luciferase reporter cells, One-Glo luminescence, 24 h; max activation: hits give high values. In outline: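 Cell-based rPXR luciferase reporter assay, 2,000 cells per well, rested 5hr at 37 C before compound addition in DMSO, then 24 hr at 37 C. One-Glo reagent was added and luminescence read after 30 min at room temperature.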

The target of test [6] is Nuclear receptor subfamily 1 group I member 2 (Homo sapiens) (UniProt O75469). In words: CYP3A4 induction through human pregnane X receptor (PXR) by small molecules, qHTS assay (AID 1346984). Also: nearly all actives have a fitted effect of over 40% in size. A digest of the protocol: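 Luminescence readout: luciferase signal after One-Glo (30 min, room temperature), following 3 h at 37C with 3uM final Luciferin-IPA P450 substrate. Cells were DPX-2 (HepG2, PXR/CYP3A4-luc co-transfected) dosed for 24 h.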
Sequence of Nuclear receptor subfamily 1 group I member 2 (Homo sapiens) (O75469 whole entry, looked up): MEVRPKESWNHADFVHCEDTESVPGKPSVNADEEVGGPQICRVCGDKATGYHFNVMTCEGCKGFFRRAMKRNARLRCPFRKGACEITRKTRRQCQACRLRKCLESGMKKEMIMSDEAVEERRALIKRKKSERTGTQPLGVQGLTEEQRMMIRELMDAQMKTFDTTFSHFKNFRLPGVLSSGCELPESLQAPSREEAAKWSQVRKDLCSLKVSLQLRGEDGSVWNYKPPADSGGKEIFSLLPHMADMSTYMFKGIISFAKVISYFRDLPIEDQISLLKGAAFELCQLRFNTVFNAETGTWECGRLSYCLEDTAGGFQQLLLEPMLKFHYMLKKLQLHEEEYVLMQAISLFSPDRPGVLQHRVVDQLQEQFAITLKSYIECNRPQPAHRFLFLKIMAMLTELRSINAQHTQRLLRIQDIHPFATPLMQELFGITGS

For test [7] the target is unchanged. In words: Human pregnane X receptor (PXR) activation by small molecules, qHTS assay (AID 1346985). Also: nearly all actives have a fitted effect of over 40% in size. A digest of the protocol: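 DPX-2 cells (HepG2 co-transfected with a PXR response element and a CYP3A4-promoter luciferase construct) were seeded at 2,000 per well, rested 5 hr at 37C, then exposed to DMSO-dissolved compounds for 24 hr. Activation was read as luciferase luminescence.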

Test [8] deals with Acetylcholinesterase (Homo sapiens) (UniProt P22303). In words: Acetylcholinesterase (AChE) small molecule antagonists: colormetric cell-based qHTS assay (AID 1347395; calls by dose curve; also: nearly all actives have a fitted effect of over 30% in size; also: potency is read from the fitted curve at half-maximal effect). In outline: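 After overnight attachment at 37 C, SH-SY5Y cells get 30 min compound exposure; detection cocktail (acetylthiocholine, DTNB) then incubates 90 min at 37 C, and absorbance reflects AChE-generated thiocholine.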
Sequence of Acetylcholinesterase (Homo sapiens) (P22303 whole entry, looked up): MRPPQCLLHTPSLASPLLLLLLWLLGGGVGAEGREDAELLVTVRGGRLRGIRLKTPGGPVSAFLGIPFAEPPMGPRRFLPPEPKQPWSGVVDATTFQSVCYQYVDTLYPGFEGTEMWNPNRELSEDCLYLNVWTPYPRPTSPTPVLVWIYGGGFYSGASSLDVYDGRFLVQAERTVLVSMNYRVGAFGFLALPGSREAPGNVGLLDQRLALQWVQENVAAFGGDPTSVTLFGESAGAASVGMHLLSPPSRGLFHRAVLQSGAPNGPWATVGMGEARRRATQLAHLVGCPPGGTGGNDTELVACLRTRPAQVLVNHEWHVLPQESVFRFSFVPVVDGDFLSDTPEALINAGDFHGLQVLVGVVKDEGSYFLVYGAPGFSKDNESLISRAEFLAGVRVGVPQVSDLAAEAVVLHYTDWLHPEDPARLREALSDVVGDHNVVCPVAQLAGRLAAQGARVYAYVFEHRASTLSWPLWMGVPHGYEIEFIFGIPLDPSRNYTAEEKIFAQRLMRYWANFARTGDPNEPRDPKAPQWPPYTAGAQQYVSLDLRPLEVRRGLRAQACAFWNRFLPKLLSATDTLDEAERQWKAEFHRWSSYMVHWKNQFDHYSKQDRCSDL

Test [9] concerns the target Nuclear receptor subfamily 1 group I member 2 (Homo sapiens) (UniProt O75469). As to the kind of experiment: Human pregnane X receptor (PXR) small molecule agonists, qHTS assay (AID 1346982). Also: nearly all actives have a fitted effect of over 35% in size. Also: potency is read from the fitted curve at half-maximal effect. A digest of the protocol:
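Luciferase signal from ONE-Glo (30 min, room temperature) measured activation of hPXR-driven CYP3A4 reporter expression in PXR-Luc HepG2 cells treated with compounds for 24 hr at 37 C.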

A short description of test [10]: Caspase-3/7 induction in CHO-K1 cells by small molecules, qHTS cell viability counter screen (AID 1346979). Also: nearly all actives have a fitted effect of over 35% in size. Also: potency is read from the fitted curve at half-maximal effect. In outline: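 Following a 5hr settling period, CHO-K1 cells at 1,500 per well received DMSO-dissolved compounds. Cell viability was quantified 16hr later by CellTiter-Fluor fluorescence, measured after 1hr with reagent at 37C.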

A number with no mark means an inactive call. Inconclusive results are not listed. The source made the active and inactive calls. Unless noted, calls follow the shape of the dose curve; as a rule, active = well fitted curve in the direction sought with a large enough effect in the repeat runs; inconclusive = weak or mixed curves; inactive = no such curve, though single readings can be large; an effect the other way counts as inactive or inconclusive.
% is scaled to controls: 0 for no effect and ±100 for the full control effect.

Sequence of Nuclear receptor subfamily 1 group I member 2 (Rattus norvegicus) (Q9R1A7 whole entry, looked up): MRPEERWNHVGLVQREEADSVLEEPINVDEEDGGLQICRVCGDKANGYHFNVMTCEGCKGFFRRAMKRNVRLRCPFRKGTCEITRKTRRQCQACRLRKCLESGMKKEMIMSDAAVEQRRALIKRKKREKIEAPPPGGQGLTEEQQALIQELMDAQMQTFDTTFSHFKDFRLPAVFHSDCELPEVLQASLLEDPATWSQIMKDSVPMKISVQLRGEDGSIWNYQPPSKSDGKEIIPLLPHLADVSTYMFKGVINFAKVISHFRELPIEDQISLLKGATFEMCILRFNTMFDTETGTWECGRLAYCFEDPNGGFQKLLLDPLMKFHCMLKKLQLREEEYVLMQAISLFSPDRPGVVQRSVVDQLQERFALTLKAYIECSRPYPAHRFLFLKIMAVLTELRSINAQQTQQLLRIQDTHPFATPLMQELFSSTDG

Consider `C[C@H]1CC[C@@H]2[C@@H](C)[C@H]3[C@H](C[C@H]4[C@@H]5CC=C6CC(O[C@@H]7O[C@H](CO)[C@H](O)[C@H](O[C@@H]8O[C@H](CO)[C@@H](O)[C@H](O)[C@H]8O)[C@H]7O[C@H]7O[C@@H](C)[C@H](O)[C@@H](O)[C@H]7O)CC[C@]6(C)[C@H]5CC[C@]34C)N2C1` (some centres undefined), for which the Potency was 11.2 µM (active) in [1], 31.6 µM (active) in test [4] and 26 µM (active) in [8]. Further, the Potency result in [2], in test [3], in test [6] and in [7] was “inactive” throughout. The max activation in test [5] was -11.8%.

Regarding `O=[N+]([O-])c1ccc(Oc2ccc(C(F)(F)F)cc2[N+](=O)[O-])cc1`, the Potency entry in test [1], in test [2], in test [3], in test [4] and in test [8] was “inactive” in each case. Further, the Potency in test [9] was 17.2 µM (active).

For `Nc1ccccc1C(=O)OC/C=C/c1ccccc1`, the Potency entry in test [1], in test [2], in test [3], in [4] and in [8] was “inactive” each time. The Potency in test [9] was 21.7 µM (active).

In the case of `O=C1NCN(c2ccccc2)C12CCN(CC1COc3ccccc3O1)CC2` (centres undefined), the Potency entry in test [1], in [2], in test [3], in test [4] and in test [8] was “inactive” each time. In test [9], the Potency is 5.96 µM (active).

With `CC(C)[C@H](C(=O)O[C@H](C#N)c1cccc(Oc2ccccc2)c1)c1ccc(Cl)cc1`, the Potency result in test [1], in test [2], in test [3], in test [4] and in test [8] was “inactive” in each case. In [9], the Potency is 4.32 µM (active).

On to `O=C(O)COc1nc(Cl)c(Cl)cc1Cl`, for which the Potency result in [1], in test [2], in test [3], in test [9] and in test [8] was “inactive” in each case.

For the compound `Oc1cc(Cl)c(Cl)c(Cl)c1`, the Potency in test [1] is 51.7 µM (active); in [10], 65 µM (active); in test [9], 29.1 µM (active). For the same compound, the Potency entry in test [2], in test [3] and in test [8] was “inactive” each time.

With `Cc1cc(Cl)ccc1O[C@H](C)C(=O)O`, the Potency result in [1], in test [2], in test [3], in test [4], in test [9] and in test [8] was “inactive” throughout.

Take `C[C@]12CC[C@@H]3c4ccc(OC(=O)N(CCCl)CCCl)cc4CC[C@H]3[C@@H]1CC[C@@H]2O`: the Potency result in [1], in test [2], in [3], in test [4], in test [9] and in test [6] was “inactive” in each case. Moreover, the Potency result in test [7] and in test [8] was “inactive” in each case.

Turning to `C=CC(=O)OCC(COC(=O)C=C)(COC(=O)C=C)COC(=O)C=C`, the Potency in test [1] is 12.2 µM (active); in test [2] it was 15.4 µM (active); in [10], 3.86 µM (active); in [4], 15.4 µM (active). Besides, the Potency entry in [8] was “inactive”.

`c1ccc2c(c1)[nH]c1cnccc12`: the Potency entry in test [1], in test [2], in test [10], in test [3] and in [8] was “inactive” in each case.

In the case of `Clc1ccc(Oc2ccccc2)cc1`, the Potency entry in test [1], in test [2], in test [10], in [3], in [9] and in [8] was “inactive” in each case.

Consider `ClCc1ccccc1CCl`, for which the Potency entry in test [1], in [2], in [9] and in [8] was “inactive” each time. Besides, the Potency in [10] is 61.1 µM (active).

In the case of `c1ccc2cc3c(cc2c1)-c1cccc2cccc-3c12`, the Potency entry in [1], in [3], in [4] and in test [8] was “inactive” in each case. The Potency in [2] is 7.59 µM (active); in [9], 2.4 µM (active).

As for `Oc1cccc(-c2ccccc2)c1`, the Potency result in test [1], in test [2], in test [3], in [4] and in [8] was “inactive” each time. In addition, the Potency in test [9] is 48.6 µM (active).

Take `CCOP(=O)(NC(C)C)Oc1ccc(SC)c(C)c1` (centres undefined): the Potency result in test [1], in test [2] and in [3] was “inactive” throughout. Moreover, the Potency is 7.7 µM (active) in test [9] and 58.6 µM (active) in [8].

Turning to `CC(C)OC(=S)S`, the Potency entry in test [1], in [2] and in test [8] was “inactive” in each case. The results for the Potency in test [10] and in test [9] were 27.3 µM (active) and 17.2 µM (active), respectively.

Take `ClC1=C(Cl)[C@]2(Cl)[C@H]3[C@H]([C@H]4C=C[C@H]3C4)[C@@]1(Cl)C2(Cl)Cl`: the Potency entry in test [1], in [2], in test [3], in test [4] and in [8] was “inactive” throughout.

For the compound `COP(=O)(OC)SCn1c(=O)oc2cc(Cl)cnc21`, the Potency in test [1] is 30.6 µM (active); in test [8], 3.56 µM (active). The Potency entry in test [2], in [10] and in [3] was “inactive” in each case.

On to `SCc1ccco1`, for which the Potency entry in [1], in [2], in test [3], in test [4], in [9] and in [8] was “inactive” throughout.

On to `NC(=O)CCl`, for which the Potency entry in [1], in test [2], in test [3], in [4], in [9] and in [8] was “inactive” each time.

For `CCN(CC)C(=S)[S-].CCN(CC)C(=S)[S-].[Zn+2]`, the Potency in [1] is 1.71 µM (active); in test [2], 1.08 µM (active); in test [10], 2.41 µM (active); in test [4] it was 27.1 µM (active); in test [9] it was 4.29 µM (active). The Potency entry in test [8] is “inactive”.

Regarding `Nc1ccccc1C(=O)Oc1ccc2ccccc2c1`, the Potency result in [1], in test [2], in test [3], in test [4] and in test [8] was “inactive” in each case. In addition, in test [9], the Potency was 27.3 µM (active).
